From PubChem BioAssay (EPA / NIEHS)
Inconclusive results are not listed. Active and inactive are the calls of the source. Rule for the calls, unless noted: active = hit-call score of the fitted dose curve at least 0.9, where 1 is the maximum; inactive = score below 0.9. Peptide text beside a SMILES is read from it.

Key:
[1] = BSK_BT_PBMCCytotoxicity: PBMC Cytotoxicity Assessment in the BioMAP Diversity Plus: BT Assay (AID 2284225); conditions: primary human B cells with PBMC;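 note: PBMC viability measured by Alamar Blue dye reduction fluorescence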
Outline: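 Viability by Alamar Blue reduction (6 h, ex/em 546/580 nm) after 90 h culture of SEB/TSST-1-activated PBMC (20 ng/mL each) given compound 1 h before activation. DMSO served as baseline for curve fitting.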

[2] = BSK_BT_Bcell_Proliferation: Viability Assessment in the BioMAP Diversity Plus: BT Assay for B cell Proliferation (AID 2284227); conditions: primary human B cells with PBMC
Outline: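 SRB-based protein staining (0.1% SRB after 10% TCA fixation, 560 nm) quantifies proliferation in human B cells co-cultured with PBMC, 72 h post-dosing, with signal gain scored relative to DMSO negative control.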

[3] = read-out: Interleukin 6 (IL6), IL6 (gene 3569); test: BSK_BT_xIL6: BioMAP Diversity Plus: BT Assay for Interleukin 6 (IL6) Biomarker Activity (AID 2284228); conditions: primary human B cells with PBMC
Outline: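 Readout: secreted IL-6 via Luminex xMAP multiplex, 24 h post-dosing. System: primary human B cells co-cultured with PBMC. Signal change scored relative to DMSO vehicle, positive fitting direction.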

[4] = read-out: Interleukin 17A (IL17A), IL17A (gene 3605); test: BSK_BT_xIL17A: BioMAP Diversity Plus: BT Assay for Interleukin 17A (IL17A) Biomarker Activity (AID 2284229); conditions: primary human B cells with PBMC
Outline: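 Luminex xMAP readout of secreted IL-17A; human B cell + PBMC co-culture; 24 h post-dose; positive-direction fit vs DMSO negative control.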

[5] = read-out: Tumor necrosis factor (Homo sapiens) (UniProt P01375); test: BSK_BT_xTNFa: BioMAP Diversity Plus: BT Assay for Tumor necrosis factor alpha (TNF-alpha) Biomarker Activity (AID 2284230); conditions: primary human B cells with PBMC
Outline: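 Compounds were added to a B cell plus PBMC co-culture, and after 24 h secreted TNF-alpha was quantified with Luminex xMAP technology, with responses fitted upward from the DMSO control.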

[6] = read-out: Vascular cell adhesion molecule 1 (VCAM1), VCAM1 (gene 7412); test: BSK_MyoF_VCAM1: BioMAP Diversity Plus: MyoF Assay for Vascular cell adhesion molecule 1 (VCAM1) Biomarker Activity (AID 2284231); conditions: primary human lung fibroblasts
Outline: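 MyoF system, lung fibroblasts; 24 h post-dose; VCAM-1 by ELISA; gain-of-signal fit vs DMSO baseline.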

[7] = read-out: Collagen I, COL1A1 (gene 1277); test: BSK_MyoF_CollagenI: BioMAP Diversity Plus: MyoF Assay for Collagen I Biomarker Activity (AID 2284238); conditions: primary human lung fibroblasts
Outline: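 ELISA readout of Collagen I after 24 h chemical treatment of primary human lung fibroblast cultures; gain of signal scored relative to DMSO vehicle baseline.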

[8] = read-out: Collagen III, COL3A1 (gene 1281); test: BSK_MyoF_CollagenIII: BioMAP Diversity Plus: MyoF Assay for Collagen III Biomarker Activity (AID 2284239); conditions: primary human lung fibroblasts
Outline: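 Lung fibroblast culture; 24 h compound exposure; collagen III by ELISA; gain-of-signal fit vs DMSO baseline.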

[9] = read-out: Interleukin 17F (IL17F), IL17F (gene 112744); test: BSK_BT_xIL17F: BioMAP Diversity Plus: BT Assay for Interleukin 17F (IL17F) Biomarker Activity (AID 2284243); conditions: primary human B cells with PBMC
Outline: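 Secreted IL-17F, read on LumineX xMAP beads, was taken as the endpoint. Cultures combined human B cells and peripheral blood mononuclear cells, sampled 24 hours after dosing, with DMSO serving as negative control.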

[10] = read-out: Actin alpha 1 (ACTA1), ACTA1 (gene 58); test: BSK_MyoF_ACTA1: BioMAP Diversity Plus: MyoF Assay for Actin alpha 1 (ACTA1) Biomarker Activity (AID 2284244); conditions: primary human lung fibroblasts
Outline: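 Cells were exposed to chemical for 24 h before a-SMA levels were quantified by ELISA in human lung fibroblasts. Increases were fitted against DMSO as negative control; parallel SRB staining (0.1% after 10% TCA fixation, 560 nm) assessed cytotoxicity.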

[11] = read-out: Interleukin 2 (IL2), IL2 (gene 3558); test: BSK_BT_xIL2: BioMAP Diversity Plus: BT Assay for Interleukin 2 (IL2) Biomarker Activity (AID 2284245); conditions: primary human B cells with PBMC
Outline: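 The BT system combines human B cells with peripheral blood mononuclear cells. Twenty-four hours after chemical dosing, secreted IL-2 was measured with xMAP bead technology, and responses were analyzed as increases over DMSO controls.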

[12] = CCTE_Mundy_HCI_Cortical_NOG_BPCount: CCTE's Neurite Outgrowth Assay in rat cortical cells for Branch Point Count, Mundy Lab (AID 2284237)
Outline: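 Measured 50.33 h after dosing, this morphology endpoint uses rat primary cortical cultures labelled for betaIII-tubulin. Branch points are quantified by high-content imaging, with DMSO as negative control and baseline.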

[13] = CCTE_Mundy_HCI_hNP1_Casp3_7: CCTE's Caspase-Glo 3/7 Assay in human neuroprogenitor cells for Apoptosis, Mundy Lab (AID 2284240)
Outline: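 Apoptosis is scored by activated caspase-3/7 luminescence in WA09-derived neural progenitor cells, measured 26.5 h after chemical dosing. Values represent gain of signal relative to DMSO vehicle.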

[14] = CCTE_Mundy_HCI_hNP1_CellTiter: CCTE's Cell Titer-Glo 2 Assay in human neuroprogenitor cells for Viability, Mundy Lab (AID 2284241; active = hit-call score of the fitted dose curve at least 0.9, where 1 is the maximum)
Outline: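 Human neural progenitor cells (hNP1, WA09-derived) were plated on poly-L-ornithine/laminin and grown 40 to 44 hours at 37 °C, 5% CO2 before chemical addition. Twenty-four hours later, ATP was measured by CellTiter-Glo luminescence; loss of signal versus DMSO indicates reduced viability.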

[15] = TAMU_HCS_1.5hr_SingleDonor1434_Cytotoxicity: Cytotoxicity Assessment using High-content Screening (HCS) Fluorescent Imaging for the Texas A&M University (TAMU) 1.5-hr Human Induced Pluripotent Stem Cell (iPSC)-derived Cardiotoxicity Assay (AID 2284234; active = hit-call score of the fitted dose curve at least 0.9, where 1 is the maximum)
Outline: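 Nuclear counts from Hoechst 33342 imaging define cytotoxicity here, with EC10 (10% cell-count loss relative to DMSO) as point of departure. iPSC cardiomyocytes received 0.2-100 uM test chemical in 0.5% DMSO for 1.5 h at 37 C.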

[16] = CCTE_Mundy_HCI_Cortical_NOG_NeuronCount: CCTE's Neurite Outgrowth Assay in rat cortical cells for Neuron Count, Mundy Lab (AID 2284236; active = hit-call score of the fitted dose curve at least 0.9, where 1 is the maximum;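 note: neurons counted by imaging betaIII-tubulin and Hoechst stained cortical cells; cells exposed to compound for about 48 hours before fixation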)
Outline: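 Read-out: neuron number by high-content imaging of betaIII-tubulin (Alexa Fluor-488) and Hoechst-labelled rat primary cortical cells.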

[17] = read-out: Basic fibroblast growth factor (bFGF), FGF2 (gene 2247); test: BSK_MyoF_bFGF: BioMAP Diversity Plus: MyoF Assay for Basic fibroblast growth factor (bFGF) Biomarker Activity (AID 2284246); conditions: primary human lung fibroblasts
Outline: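 Chemicals are added to human lung fibroblast cultures and incubated 24 h. bFGF is then measured by ELISA, while parallel cultures receive SRB staining for total protein as a cytotoxicity check. Data are fitted upward against DMSO.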

Tumor necrosis factor (Homo sapiens), sequence (P01375 whole entry, looked up): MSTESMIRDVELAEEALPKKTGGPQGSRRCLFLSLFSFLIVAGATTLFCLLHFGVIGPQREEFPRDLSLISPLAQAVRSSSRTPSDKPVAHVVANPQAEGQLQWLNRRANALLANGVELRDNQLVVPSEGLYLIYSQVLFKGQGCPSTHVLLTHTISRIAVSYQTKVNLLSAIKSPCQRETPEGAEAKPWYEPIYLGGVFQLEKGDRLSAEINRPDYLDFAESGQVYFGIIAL

CC(Cl)COP(=O)(OCC(C)Cl)OCC(C)Cl (centres undefined)
outcome [1]: inactive
outcome [2]: inactive
outcome [3]: inactive
outcome [4]: inactive
outcome [5]: inactive
outcome [6]: inactive
outcome [7]: inactive
outcome [8]: inactive
outcome [9]: inactive
outcome [10]: inactive
outcome [11]: inactive

CCCCCC1=CCCC1=O
outcome [1]: inactive
outcome [2]: inactive
outcome [3]: inactive
outcome [4]: inactive
outcome [5]: inactive
outcome [6]: inactive
outcome [7]: inactive
outcome [8]: inactive
outcome [9]: inactive
outcome [10]: inactive
outcome [11]: inactive

CCN1CN(CC)CN(CC)C1
outcome [2]: inactive
outcome [3]: inactive
outcome [4]: inactive
outcome [5]: inactive
outcome [6]: inactive
outcome [7]: inactive
outcome [8]: inactive
outcome [9]: inactive
outcome [10]: inactive
outcome [11]: inactive

O=C1CCCCCCCCCCC1
outcome [2]: inactive
outcome [3]: inactive
outcome [4]: inactive
outcome [5]: inactive
outcome [6]: inactive
outcome [7]: inactive
outcome [8]: inactive
outcome [9]: inactive
outcome [10]: inactive
outcome [11]: inactive

Clc1cc(Cl)c(Cl)c(Cl)c1Cl
outcome [2]: inactive
outcome [3]: inactive
outcome [4]: inactive
outcome [5]: inactive
AC50 [6]: 20 µM (active)
outcome [7]: inactive
outcome [8]: inactive
outcome [9]: inactive
outcome [10]: inactive
outcome [11]: inactive

Fc1ccc(Br)cc1
outcome [2]: inactive
outcome [3]: inactive
outcome [4]: inactive
outcome [5]: inactive
outcome [6]: inactive
outcome [7]: inactive
outcome [8]: inactive
outcome [9]: inactive
outcome [10]: inactive
outcome [11]: inactive

Cc1noc(NS(=O)(=O)c2ccc(N)cc2)c1C
outcome [12]: inactive
outcome [13]: inactive
outcome [14]: inactive

CCCCCCOC(=O)CCCCC(=O)OCCCCCC
outcome [2]: inactive
outcome [3]: inactive
outcome [4]: inactive
outcome [5]: inactive
outcome [6]: inactive
outcome [7]: inactive
outcome [8]: inactive
outcome [9]: inactive
outcome [10]: inactive
outcome [11]: inactive

CCc1cccc(C)c1N(C(=O)CS(=O)(=O)O)C(C)COC (centres undefined)
outcome [2]: inactive
outcome [3]: inactive
outcome [4]: inactive
outcome [5]: inactive
outcome [6]: inactive
outcome [7]: inactive
outcome [8]: inactive
outcome [9]: inactive
outcome [10]: inactive
outcome [11]: inactive

CC1=CC=C(C(C)C)CC1
outcome [2]: inactive
outcome [3]: inactive
outcome [4]: inactive
outcome [5]: inactive
outcome [6]: inactive
outcome [7]: inactive
outcome [8]: inactive
outcome [9]: inactive
outcome [10]: inactive
outcome [11]: inactive

Cc1c(C(=O)c2c[nH]n(C)c2=O)ccc(S(C)(=O)=O)c1C1=NOCC1
outcome [12]: inactive
outcome [13]: inactive
outcome [14]: inactive

CCCCCCC=O
outcome [2]: inactive
outcome [3]: inactive
outcome [4]: inactive
outcome [5]: inactive
outcome [6]: inactive
outcome [7]: inactive
outcome [8]: inactive
outcome [9]: inactive
outcome [10]: inactive
outcome [11]: inactive

COC(=O)[C@H](Cc1ccccc1)NC(=O)[C@@H](N)CC(=O)O (H-Asp-Phe-OMe)
outcome [15]: inactive
outcome [16]: inactive
outcome [12]: inactive
outcome [13]: inactive
outcome [14]: inactive

Oc1c(Cl)cc(Cl)c(Cl)c1Cl
outcome [2]: inactive
outcome [3]: inactive
outcome [4]: inactive
outcome [5]: inactive
AC50 [6]: 11.6 µM (active)
AC50 [7]: 20 µM (active)
AC50 [8]: 16.5 µM (active)
outcome [9]: inactive
AC50 [10]: 29.7 µM (active)
outcome [11]: inactive
AC50 [17]: 20 µM (active)

C=CC(=O)OCCCCCCOC(=O)C=C
AC50 [2]: 13.2 µM (active)
AC50 [3]: 7.22 µM (active)
AC50 [4]: 6.04 µM (active)
AC50 [5]: 13.1 µM (active)
AC50 [6]: 20 µM (active)
AC50 [7]: 34.4 µM (active)
AC50 [8]: 25.7 µM (active)
AC50 [9]: 9.47 µM (active)
AC50 [10]: 20 µM (active)
AC50 [11]: 9.78 µM (active)
